PubChem BioAssay AID1159580 (chemical genetic matrix, 2015)
In all, about 5,500 compounds went through this assay and about 2,000 (36%) were called active. About 18% were inconclusive and are not listed. Cut-off read from the data, not from the text of the source: active = normalized growth mostly below about 0.91 (no sharp cut-off); inconclusive = no clear call, values can overlap the other calls; inactive = mostly above about 0.92. This is one part of the list.

Assay: chemical genetic growth profiling, strain panel (AID 1159580);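 note: tested at 20 µM; growth read once vehicle control cultures reached saturation at 30 °C; 1 = growth at the plate median or of vehicle wells; lower values mean less growth of the strain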
Conditions: growth OD

Measured: normalized growth

CC(=O)O[C@H]1C[C@@H](OC(C)=O)C(C)(C)C2CC(=O)[C@]3(C)C(CC[C@@]4(C)[C@H](c5ccoc5)OC(=O)[C@H]5O[C@]543)[C@]21C (some centres not stated)
inactive: S. cerevisiae deletion strains, locus YJR075W, strain HOC1, hits give low values 1.01 | S. cerevisiae deletion strains, locus YKL009W, strain mrt4, hits give low values 0.974 | S. cerevisiae deletion strains, locus YKL068W, hits give low values 1.01 | S. cerevisiae deletion strains, locus YKL085W, strain MDH1 (second series), hits give low values 1.01 | S. cerevisiae deletion strains, locus YKL085W, strain MDH1, hits give low values 1.01 | S. cerevisiae deletion strains, locus YKL160W, strain elf1, hits give low values 0.998 | S. cerevisiae deletion strains, locus YKL190W, strain CNB1, hits give low values 0.998 | S. cerevisiae deletion strains, locus YKR001C, strain vps1, hits give low values 1.03 | S. cerevisiae deletion strains, locus YKR026C, strain gcn3, hits give low values 0.993 | S. cerevisiae deletion strains, locus YKR091W, strain srl3, hits give low values 0.991 | S. cerevisiae deletion strains, locus YLL001W, strain dnm1, hits give low values 0.99 | S. cerevisiae deletion strains, locus YLL026W, hits give low values 0.996 | S. cerevisiae deletion strains, locus YLL041C, strain sdh2, hits give low values 0.982 | S. cerevisiae deletion strains, locus YLR027C, strain aat2, hits give low values 0.988 | S. cerevisiae deletion strains, locus YLR039C, strain RIC1, hits give low values 1 | S. cerevisiae deletion strains, locus YLR058C, strain SHM2, hits give low values 1.01 | S. cerevisiae deletion strains, locus YLR102C, strain apc9, hits give low values 1 | S. cerevisiae deletion strains, locus YLR113W, strain HOG1, hits give low values 1.01 | S. cerevisiae deletion strains, locus YLR221C, strain rsa3, hits give low values 1 | S. cerevisiae deletion strains, locus YLR258W, strain gsy2, hits give low values 1 | S. cerevisiae deletion strains, locus YLR262C, strain YPT6 (second series), hits give low values 0.982 | S. cerevisiae deletion strains, locus YLR262C, strain YPT6, hits give low values 1.07 | S. cerevisiae deletion strains, locus YLR268W, strain sec22, hits give low values 0.998 | S. cerevisiae deletion strains, locus YLR320W, strain mms22, hits give low values 1.01 | S. cerevisiae deletion strains, locus YLR342W, strain FKS1 (second series), hits give low values 1.01 | S. cerevisiae deletion strains, locus YLR342W, strain FKS1, hits give low values 0.994 | S. cerevisiae deletion strains, locus YLR357W, strain rsc2, hits give low values 0.989 | S. cerevisiae deletion strains, locus YLR370C, strain arc18, hits give low values 0.998 | S. cerevisiae deletion strains, locus YLR371W, strain rom2, hits give low values 0.985 | S. cerevisiae deletion strains, locus YLR384C, strain iki3, hits give low values 0.984 | S. cerevisiae deletion strains, locus YLR418C, strain cdc73, hits give low values 1.03 | S. cerevisiae deletion strains, locus YML016C, strain PPZ1, hits give low values 0.996 | S. cerevisiae deletion strains, locus YML032C, strain rad52, hits give low values 1.01 | S. cerevisiae deletion strains, locus YML120C, strain ndi1, hits give low values 0.99 | S. cerevisiae deletion strains, locus YML124C, strain tub3, hits give low values 1 | S. cerevisiae deletion strains, locus YMR058W, strain fet3, hits give low values 0.978 | S. cerevisiae deletion strains, locus YMR078C, strain ctf18, hits give low values 0.996 | S. cerevisiae deletion strains, locus YMR125W, strain sto1, hits give low values 0.98 | S. cerevisiae deletion strains, locus YMR129W, hits give low values 0.994 | S. cerevisiae deletion strains, locus YMR205C, strain PFK2, hits give low values 0.992 | S. cerevisiae deletion strains, locus YMR223W, strain ubp8, hits give low values 1.01 | S. cerevisiae deletion strains, locus YMR231W, strain pep5, hits give low values 0.978 | S. cerevisiae deletion strains, locus YMR263W, strain SAP30, hits give low values 1.02 | S. cerevisiae deletion strains, locus YMR307W, strain GAS1, hits give low values 1.03 | S. cerevisiae deletion strains, locus YNL067W, strain RPL9B, hits give low values 1.03 | S. cerevisiae deletion strains, locus YNL071W, strain lat1, hits give low values 0.992 | S. cerevisiae deletion strains, locus YNL128W, strain TEP1, hits give low values 0.988 | S. cerevisiae deletion strains, locus YNL153C, strain GIM3, hits give low values 1.02 | S. cerevisiae deletion strains, locus YNL183C, strain NPR1, hits give low values 0.941 | S. cerevisiae deletion strains, locus YNL209W, strain ssb2, hits give low values 0.987 | S. cerevisiae deletion strains, locus YNL233W, strain BNI4, hits give low values 1.02 | S. cerevisiae deletion strains, locus YNL248C, strain rpa49, hits give low values 0.981 | S. cerevisiae deletion strains, locus YNL250W, strain rad50, hits give low values 1.03 | S. cerevisiae deletion strains, locus YNL271C, strain bni1, hits give low values 1 | S. cerevisiae deletion strains, locus YNL298W, strain CLA4, hits give low values 1.02 | S. cerevisiae deletion strains, locus YNL307C, strain MCK1, hits give low values 1.02 | S. cerevisiae deletion strains, locus YNL322C, strain KRE1 (second series), hits give low values 0.994 | S. cerevisiae deletion strains, locus YNR049C, strain mso1, hits give low values 0.987 | S. cerevisiae deletion strains, locus YNR052C, strain pop2, hits give low values 1.02 | S. cerevisiae deletion strains, locus YOL012C, strain htz1 1 | S. cerevisiae deletion strains, locus YOL147C, strain pex11, hits give low values 1.01 | S. cerevisiae deletion strains, locus YOR001W, strain rrp6, hits give low values 0.986 | S. cerevisiae deletion strains, locus YOR061W, strain CKA2, hits give low values 0.991 | S. cerevisiae deletion strains, locus YOR069W, strain VPS5, hits give low values 1 | S. cerevisiae deletion strains, locus YOR070C, strain gyp1, hits give low values 1.01 | S. cerevisiae deletion strains, locus YOR080W, strain dia2, hits give low values 1 | S. cerevisiae deletion strains, locus YOR083W, strain WHI5, hits give low values 0.995 | S. cerevisiae deletion strains, locus YOR106W, strain vam3, hits give low values 1 | S. cerevisiae deletion strains, locus YOR136W, strain idh2, hits give low values 1.01 | S. cerevisiae deletion strains, locus YOR144C, strain elg1, hits give low values 1.01 | S. cerevisiae deletion strains, locus YOR184W, strain ser1, hits give low values 0.996 | S. cerevisiae deletion strains, locus YOR231W, strain MKK1, hits give low values 0.981 | S. cerevisiae deletion strains, locus YOR265W, strain rbl2, hits give low values 0.99 | S. cerevisiae deletion strains, locus YOR270C, strain vph1, hits give low values 0.943 | S. cerevisiae deletion strains, locus YOR290C, strain snf2, hits give low values 1 | S. cerevisiae deletion strains, locus YOR316C, strain cot1, hits give low values 1.02 | S. cerevisiae deletion strains, locus YPL051W, strain arl3, hits give low values 1.03 | S. cerevisiae deletion strains, locus YPL078C, strain atp4, hits give low values 0.989 | S. cerevisiae deletion strains, locus YPL106C, strain sse1, hits give low values 1 | S. cerevisiae deletion strains, locus YPL240C, strain hsp82, hits give low values 0.995 | S. cerevisiae deletion strains, locus YPL256C, strain CLN2, hits give low values 0.968 | S. cerevisiae deletion strains, locus YPR119W, strain clb2, hits give low values 1.01 | S. cerevisiae deletion strains, locus YPR141C, strain kar3, hits give low values 1 | S. cerevisiae deletion strains, locus YPR163C, strain tif3, hits give low values 1.01 | S. cerevisiae deletion strains, locus YPR167C, strain met16, hits give low values 1 | S. cerevisiae deletion strains, strain wtn01, hits give low values 0.984 | S. cerevisiae strains, strain wild type, hits give low values 0.991
